# Measured values reported in the supplement of paper PMC6411743.
# ± gives the standard deviation of the averaged measurements. The full data set covers some 6,200 targets. This sample favours those with the largest changes.
# Compound: Nc1ncnc2c1ncn2[C@@H]1O[C@H](COP(=O)(O)OP(=O)(O)NP(=O)(O)O)[C@@H](O)[C@H]1O [adenylyl imidodiphosphate]
# Assay: NP40-soluble protein abundance relative to vehicle (solubility fold change) (ratio); higher = more soluble protein in presence of AMP-PNP
# How it was run: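 Values are fold changes against the detergent-processed vehicle, based on vsn-normalised intensities. Jurkat crude lysate was treated at eight concentrations from 0.1 to 10 mM (10 min at room temperature, then 3 min at 37 °C), solubilised with 0.8% NP40 and benzonase, ultracentrifuged and analysed by TMT-labelled LC-MS/MS over three independent experiments.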
# Sequence of UniProt P38159 (P38159 whole entry): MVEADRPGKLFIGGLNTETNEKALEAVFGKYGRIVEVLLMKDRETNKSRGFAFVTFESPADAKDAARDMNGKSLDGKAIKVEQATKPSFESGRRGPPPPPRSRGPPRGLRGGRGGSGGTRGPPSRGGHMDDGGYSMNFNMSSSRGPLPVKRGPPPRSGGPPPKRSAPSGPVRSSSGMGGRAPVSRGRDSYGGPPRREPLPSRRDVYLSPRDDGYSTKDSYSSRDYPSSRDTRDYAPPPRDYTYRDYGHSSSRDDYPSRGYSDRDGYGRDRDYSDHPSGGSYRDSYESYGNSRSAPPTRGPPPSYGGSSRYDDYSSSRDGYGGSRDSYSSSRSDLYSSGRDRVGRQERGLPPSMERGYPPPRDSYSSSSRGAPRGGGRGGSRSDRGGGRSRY
# Sequence of UniProt P04049 (P04049 whole entry): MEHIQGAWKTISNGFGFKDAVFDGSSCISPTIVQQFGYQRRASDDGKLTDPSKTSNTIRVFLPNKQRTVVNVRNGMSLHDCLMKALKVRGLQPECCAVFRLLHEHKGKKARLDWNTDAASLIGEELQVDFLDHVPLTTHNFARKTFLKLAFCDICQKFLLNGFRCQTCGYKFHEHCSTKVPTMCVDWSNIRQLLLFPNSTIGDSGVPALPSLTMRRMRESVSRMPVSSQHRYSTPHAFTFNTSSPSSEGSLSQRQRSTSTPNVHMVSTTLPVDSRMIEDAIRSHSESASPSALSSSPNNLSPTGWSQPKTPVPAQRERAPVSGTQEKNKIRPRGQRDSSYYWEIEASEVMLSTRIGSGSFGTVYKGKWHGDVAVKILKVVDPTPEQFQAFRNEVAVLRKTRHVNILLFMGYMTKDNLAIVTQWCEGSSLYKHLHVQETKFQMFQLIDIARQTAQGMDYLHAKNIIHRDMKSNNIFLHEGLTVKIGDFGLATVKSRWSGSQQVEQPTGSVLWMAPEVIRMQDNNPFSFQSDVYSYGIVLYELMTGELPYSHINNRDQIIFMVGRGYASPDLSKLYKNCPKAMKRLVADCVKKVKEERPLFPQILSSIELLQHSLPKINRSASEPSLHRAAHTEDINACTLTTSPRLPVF
# Sequence of UniProt O76031 (O76031 whole entry): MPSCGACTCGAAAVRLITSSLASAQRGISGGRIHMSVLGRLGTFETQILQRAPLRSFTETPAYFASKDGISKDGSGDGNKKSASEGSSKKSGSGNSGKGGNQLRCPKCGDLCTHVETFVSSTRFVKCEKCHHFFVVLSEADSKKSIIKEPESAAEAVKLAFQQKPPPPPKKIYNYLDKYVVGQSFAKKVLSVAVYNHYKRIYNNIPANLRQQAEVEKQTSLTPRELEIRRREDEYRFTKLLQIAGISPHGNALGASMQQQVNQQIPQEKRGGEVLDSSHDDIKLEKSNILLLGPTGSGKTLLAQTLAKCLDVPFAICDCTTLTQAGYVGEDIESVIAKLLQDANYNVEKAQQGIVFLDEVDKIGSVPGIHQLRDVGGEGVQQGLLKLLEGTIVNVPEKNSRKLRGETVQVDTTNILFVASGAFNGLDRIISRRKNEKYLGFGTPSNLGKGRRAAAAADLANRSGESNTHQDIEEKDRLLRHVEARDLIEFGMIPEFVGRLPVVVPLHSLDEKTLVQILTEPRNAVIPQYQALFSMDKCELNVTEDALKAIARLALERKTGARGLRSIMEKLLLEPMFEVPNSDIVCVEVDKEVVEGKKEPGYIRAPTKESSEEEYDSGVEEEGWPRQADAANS
# Sequence of UniProt O75531 (O75531 whole entry): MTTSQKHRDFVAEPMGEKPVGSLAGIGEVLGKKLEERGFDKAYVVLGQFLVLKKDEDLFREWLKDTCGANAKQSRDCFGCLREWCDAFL
# Sequence of UniProt P51116 (P51116 whole entry): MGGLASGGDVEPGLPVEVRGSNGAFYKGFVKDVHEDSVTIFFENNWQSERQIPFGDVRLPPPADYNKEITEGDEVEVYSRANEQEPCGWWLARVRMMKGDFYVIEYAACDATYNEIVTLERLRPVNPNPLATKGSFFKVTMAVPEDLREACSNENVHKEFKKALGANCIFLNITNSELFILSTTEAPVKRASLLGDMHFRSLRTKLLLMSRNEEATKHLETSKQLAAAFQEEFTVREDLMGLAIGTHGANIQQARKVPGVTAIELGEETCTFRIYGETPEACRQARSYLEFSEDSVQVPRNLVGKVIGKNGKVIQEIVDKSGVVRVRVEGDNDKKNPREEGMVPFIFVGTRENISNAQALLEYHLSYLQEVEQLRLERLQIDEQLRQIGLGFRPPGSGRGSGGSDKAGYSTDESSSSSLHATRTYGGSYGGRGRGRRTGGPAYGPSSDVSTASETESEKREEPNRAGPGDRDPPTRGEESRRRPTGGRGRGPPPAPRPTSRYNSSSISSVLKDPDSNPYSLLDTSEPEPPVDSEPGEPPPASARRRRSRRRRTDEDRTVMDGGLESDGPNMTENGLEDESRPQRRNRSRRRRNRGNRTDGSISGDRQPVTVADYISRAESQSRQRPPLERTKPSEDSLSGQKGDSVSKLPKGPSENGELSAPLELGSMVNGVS
# Sequence of UniProt P28070 (P28070 whole entry): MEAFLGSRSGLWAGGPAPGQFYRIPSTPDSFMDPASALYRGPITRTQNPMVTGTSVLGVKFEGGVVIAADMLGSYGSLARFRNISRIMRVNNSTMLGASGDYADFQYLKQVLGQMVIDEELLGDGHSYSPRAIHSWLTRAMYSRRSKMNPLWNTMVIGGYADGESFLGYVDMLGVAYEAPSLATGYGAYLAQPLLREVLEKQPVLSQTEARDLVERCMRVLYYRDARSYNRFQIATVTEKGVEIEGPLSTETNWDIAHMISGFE
# Sequence of UniProt P85037 (P85037 whole entry): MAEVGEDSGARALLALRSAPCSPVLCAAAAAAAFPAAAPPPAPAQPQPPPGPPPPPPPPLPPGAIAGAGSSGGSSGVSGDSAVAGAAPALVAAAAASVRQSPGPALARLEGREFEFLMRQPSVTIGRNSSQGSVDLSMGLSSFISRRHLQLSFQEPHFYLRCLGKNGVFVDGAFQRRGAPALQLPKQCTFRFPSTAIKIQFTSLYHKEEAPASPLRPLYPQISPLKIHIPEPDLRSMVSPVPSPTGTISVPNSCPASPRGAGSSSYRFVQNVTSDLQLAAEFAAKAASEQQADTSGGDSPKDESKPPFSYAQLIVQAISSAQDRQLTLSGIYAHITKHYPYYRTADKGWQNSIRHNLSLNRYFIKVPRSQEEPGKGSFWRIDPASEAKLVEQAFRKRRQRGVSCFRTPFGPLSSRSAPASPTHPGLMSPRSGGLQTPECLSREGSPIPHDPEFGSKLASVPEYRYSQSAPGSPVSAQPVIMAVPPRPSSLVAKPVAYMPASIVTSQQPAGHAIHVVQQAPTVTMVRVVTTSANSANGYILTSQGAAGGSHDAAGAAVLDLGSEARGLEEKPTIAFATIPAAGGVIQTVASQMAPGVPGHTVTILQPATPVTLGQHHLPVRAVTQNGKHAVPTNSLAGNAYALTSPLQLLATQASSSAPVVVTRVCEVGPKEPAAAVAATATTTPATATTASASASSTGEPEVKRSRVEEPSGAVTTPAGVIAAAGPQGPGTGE
# Sequence of UniProt P11388 (P11388 whole entry): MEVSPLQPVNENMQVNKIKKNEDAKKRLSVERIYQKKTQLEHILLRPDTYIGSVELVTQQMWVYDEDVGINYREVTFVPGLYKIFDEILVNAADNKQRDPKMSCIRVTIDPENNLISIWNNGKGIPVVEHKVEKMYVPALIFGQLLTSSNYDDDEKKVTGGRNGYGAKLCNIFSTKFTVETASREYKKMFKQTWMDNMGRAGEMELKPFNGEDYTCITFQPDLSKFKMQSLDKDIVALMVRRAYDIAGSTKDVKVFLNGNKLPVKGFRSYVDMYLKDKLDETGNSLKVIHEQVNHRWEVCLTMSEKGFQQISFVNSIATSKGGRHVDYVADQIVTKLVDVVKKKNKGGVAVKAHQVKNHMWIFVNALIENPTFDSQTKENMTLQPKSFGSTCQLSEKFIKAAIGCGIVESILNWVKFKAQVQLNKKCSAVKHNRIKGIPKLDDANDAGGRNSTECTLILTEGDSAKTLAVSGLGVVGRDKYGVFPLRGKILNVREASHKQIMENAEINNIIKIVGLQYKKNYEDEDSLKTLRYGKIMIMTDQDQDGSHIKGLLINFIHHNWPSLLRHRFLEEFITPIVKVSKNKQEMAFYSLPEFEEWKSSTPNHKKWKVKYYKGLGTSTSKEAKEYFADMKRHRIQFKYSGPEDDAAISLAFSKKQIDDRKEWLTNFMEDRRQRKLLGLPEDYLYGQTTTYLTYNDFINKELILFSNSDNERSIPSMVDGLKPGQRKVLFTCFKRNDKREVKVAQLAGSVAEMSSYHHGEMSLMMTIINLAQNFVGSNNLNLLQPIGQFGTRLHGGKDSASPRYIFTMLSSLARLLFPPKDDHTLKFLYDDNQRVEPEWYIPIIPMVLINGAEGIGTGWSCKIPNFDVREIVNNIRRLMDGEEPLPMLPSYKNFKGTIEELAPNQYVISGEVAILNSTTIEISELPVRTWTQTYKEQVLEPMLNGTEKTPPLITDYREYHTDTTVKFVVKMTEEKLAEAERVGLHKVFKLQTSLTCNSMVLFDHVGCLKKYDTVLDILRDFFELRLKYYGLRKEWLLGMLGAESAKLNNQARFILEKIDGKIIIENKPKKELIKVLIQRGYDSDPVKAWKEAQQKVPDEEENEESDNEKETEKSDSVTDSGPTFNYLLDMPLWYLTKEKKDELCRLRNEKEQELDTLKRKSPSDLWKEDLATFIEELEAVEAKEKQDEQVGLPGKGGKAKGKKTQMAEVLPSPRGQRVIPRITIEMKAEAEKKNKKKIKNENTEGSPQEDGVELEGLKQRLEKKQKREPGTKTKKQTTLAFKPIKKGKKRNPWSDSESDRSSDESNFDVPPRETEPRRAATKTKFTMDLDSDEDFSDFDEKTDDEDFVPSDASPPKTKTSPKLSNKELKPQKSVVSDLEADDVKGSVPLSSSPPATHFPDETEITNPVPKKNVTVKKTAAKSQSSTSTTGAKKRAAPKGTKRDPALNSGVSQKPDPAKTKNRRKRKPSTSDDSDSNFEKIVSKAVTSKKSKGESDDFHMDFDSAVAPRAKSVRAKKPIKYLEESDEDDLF
Target,NP40-soluble protein abundance (concentration: 1mM),NP40-soluble protein abundance (concentration: 2mM),NP40-soluble protein abundance (concentration: 4mM),NP40-soluble protein abundance (concentration: 6mM),NP40-soluble protein abundance (concentration: 8mM),NP40-soluble protein abundance (concentration: 10mM)
LCP2 (UniProt Q13094),1.02 ± 0.027,1.05 ± 0.053,0.992 ± 0.034,0.98 ± 0.0097,0.955 ± 0.042,0.947 ± 0.061
ALDH4A1 (UniProt P30038),0.99 ± 0.028,1.02 ± 0.016,0.977 ± 0.033,0.975 ± 0.023,0.938 ± 0.013,0.954 ± 0.02
FBL (UniProt P22087),1.02 ± 0.046,1.027 ± 0.003,1.1 ± 0.051,1.22 ± 0.092,1.37 ± 0.12,1.48 ± 0.25
SSR4 (UniProt P51571),0.998 ± 0.014,0.961 ± 0.064,0.988 ± 0.019,0.977 ± 0.027,0.998 ± 0.011,0.981 ± 0.037
AKT2 (UniProt P31751),0.974 ± 0.025,0.95 ± 0.043,0.969 ± 0.034,0.947 ± 0.031,0.969 ± 0.017,0.96 ± 0.044
UniProt P62857,0.941 ± 0.041,0.993 ± 0.078,0.919 ± 0.069,0.837 ± 0.071,0.74 ± 0.057,0.847 ± 0.092
DNAJC3 (UniProt Q13217),0.978 ± 0.031,0.9648 ± 0.0063,0.973 ± 0.011,1.01 ± 0.014,0.985 ± 0.021,0.999 ± 0.022
UniProt O75475|V9GYT7,1.08 ± 0.028,1.21 ± 0.042,1.24 ± 0.056,1.34 ± 0.057,1.34 ± 0.024,1.37 ± 0.023
RFX1 (UniProt P22670),1.04 ± 0.016,1.03 ± 0.015,1.03 ± 0.03,1 ± 0.033,1.01 ± 0.025,0.995 ± 0.02
UniProt Q13243,1.1 ± 0.056,1.2 ± 0.091,1.17 ± 0.07,1.19 ± 0.013,1.208 ± 0.0093,1.36 ± 0.12
BANF1 (UniProt O75531),2.32 ± 0.38,2.76 ± 0.16,3 ± 0.25,3.73 ± 0.25,4.03 ± 0.2,4.25 ± 0.21
TBL3 (UniProt Q12788),1.07 ± 0.02,1.15 ± 0.05,1.21 ± 0.023,1.35 ± 0.027,1.46 ± 0.024,1.53 ± 0.075
UniProt P25398,0.934 ± 0.016,0.955 ± 0.044,0.869 ± 0.053,0.872 ± 0.033,0.81 ± 0.054,0.847 ± 0.049
PSMB4 (UniProt P28070),0.931 ± 0.043,0.905 ± 0.048,0.918 ± 0.096,0.971 ± 0.046,0.968 ± 0.071,1 ± 0.13
DBT (UniProt P11182),0.977 ± 0.14,1.01 ± 0.12,1.01 ± 0.15,0.999 ± 0.2,0.971 ± 0.14,1.03 ± 0.19
UniProt O94804,1.03 ± 0.017,1.04 ± 0.031,1.01 ± 0.027,0.987 ± 0.029,0.96 ± 0.012,0.991 ± 0.048
UniProt P10619|P10619-2|X6R5C5|X6R8A1,0.979 ± 0.018,0.987 ± 0.086,0.984 ± 0.044,1.05 ± 0.11,1.06 ± 0.083,1.07 ± 0.13
FXR2 (UniProt P51116),1.07 ± 0.022,1.1 ± 0.023,1.2 ± 0.025,1.24 ± 0.076,1.33 ± 0.051,1.39 ± 0.12
UniProt P54619|P54619-3|P54619-2,0.993 ± 0.015,0.871 ± 0.092,0.964 ± 0.035,0.943 ± 0.025,1.01 ± 0.02,0.905 ± 0.045
ITGA2 (UniProt P17301),0.9944 ± 0.0014,1.02 ± 0.084,0.988 ± 0.024,1.019 ± 0.0071,1.01 ± 0.025,1.04 ± 0.011
UniProt P48047,0.907 ± 0.042,0.912 ± 0.041,0.896 ± 0.051,0.96 ± 0.087,0.974 ± 0.045,0.938 ± 0.1

Target,NP40-soluble protein abundance (concentration: 1mM),NP40-soluble protein abundance (concentration: 2mM),NP40-soluble protein abundance (concentration: 4mM),NP40-soluble protein abundance (concentration: 6mM),NP40-soluble protein abundance (concentration: 8mM),NP40-soluble protein abundance (concentration: 10mM)
NAA20 (UniProt P61599),0.999 ± 0.039,0.9558 ± 0.0052,0.991 ± 0.022,0.973 ± 0.01,1.026 ± 0.0096,0.9551 ± 0.001
UniProt P51608-2|P51608|A0A087WXF0,1.04 ± 0.023,1.06 ± 0.016,1.04 ± 0.046,1.07 ± 0.019,1.07 ± 0.028,1.15 ± 0.042
GRB2 (UniProt P62993),0.985 ± 0.035,0.943 ± 0.046,0.946 ± 0.023,0.972 ± 0.01,0.944 ± 0.037,0.918 ± 0.024
RPL7 (UniProt P18124),0.966 ± 0.094,0.953 ± 0.039,0.962 ± 0.07,0.895 ± 0.056,0.902 ± 0.097,0.985 ± 0.024
UniProt P11388|P11388-2|P11388-3|P11388-4,1.66 ± 0.082,1.72 ± 0.05,1.82 ± 0.16,1.98 ± 0.14,2.04 ± 0.24,2.13 ± 0.27
ARG2 (UniProt P78540),0.983 ± 0.026,1.02 ± 0.033,1.02 ± 0.033,1.01 ± 0.027,0.997 ± 0.019,0.985 ± 0.038
CDK6 (UniProt Q00534),0.987 ± 0.029,0.951 ± 0.022,0.959 ± 0.03,0.967 ± 0.012,0.945 ± 0.033,0.91 ± 0.029
FOXK1 (UniProt P85037),0.999 ± 0.044,1.06 ± 0.086,1.01 ± 0.014,0.987 ± 0.015,0.9378 ± 0.0057,1.01 ± 0.02
FARS2 (UniProt O95363),0.9733 ± 0.0048,0.856 ± 0.13,0.943 ± 0.01,0.9111 ± 0.0032,0.919 ± 0.033,0.876 ± 0.029
PYGB (UniProt P11216),1.06 ± 0.1,1.09 ± 0.15,1.35 ± 0.14,1.43 ± 0.17,1.54 ± 0.24,1.47 ± 0.24
CLPX (UniProt O76031),0.957 ± 0.062,0.969 ± 0.062,0.955 ± 0.074,0.909 ± 0.08,0.886 ± 0.074,0.923 ± 0.078
NUDT2 (UniProt P50583),0.9311 ± 0.0079,0.909 ± 0.027,1.56 ± 0.26,1.22 ± 0.17,1.49 ± 0.23,1.14 ± 0.14
NCKAP1L (UniProt P55160),0.975 ± 0.021,0.905 ± 0.085,0.955 ± 0.027,0.955 ± 0.072,0.975 ± 0.046,0.914 ± 0.037
PSMD2 (UniProt Q13200),0.891 ± 0.014,0.849 ± 0.068,0.854 ± 0.074,0.858 ± 0.087,0.851 ± 0.086,0.816 ± 0.12
VPS26A (UniProt O75436),0.946 ± 0.045,0.861 ± 0.062,0.895 ± 0.019,0.872 ± 0.032,0.931 ± 0.046,0.829 ± 0.02
UniProt P42285,1.006 ± 0.0056,0.982 ± 0.062,1.07 ± 0.033,1.1 ± 0.036,1.14 ± 0.068,1.13 ± 0.089
UniProt P38159|P38159-2,1.12 ± 0.09,1.34 ± 0.094,1.34 ± 0.037,1.53 ± 0.16,1.58 ± 0.19,1.82 ± 0.16
HMGN2 (UniProt P05204),1.06 ± 0.04,1.15 ± 0.12,1.09 ± 0.05,1.25 ± 0.081,1.16 ± 0.21,1.54 ± 0.28
FASN (UniProt P49327),0.959 ± 0.021,0.874 ± 0.091,0.941 ± 0.026,0.913 ± 0.026,0.917 ± 0.035,0.896 ± 0.036
COX6B1 (UniProt P14854),0.864 ± 0.041,0.926 ± 0.032,0.916 ± 0.063,0.86 ± 0.055,0.821 ± 0.016,0.839 ± 0.019
UniProt P04049|P04049-2,1.03 ± 0.023,1.06 ± 0.037,1.07 ± 0.04,1.05 ± 0.036,1.06 ± 0.033,1.05 ± 0.032
